# Measured values taken from the supplement of paper PMC10105736.
# Values without a mark were called inactive.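 Rule for the calls: active = MAPPIT score above the 99th percentile of random reference set scores in the same batch; inactive = at or below it.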
# B1: Pka-R1 (protein)
# chain: MSYMMAKTLEEQSLRECEHYIQTHGIQRVLKDCIVQLCVCRPENPVQFLRQYFQKLEREQVKLDASRQVISPDDCEDLSPMPQTAAPPVRRRGGISAEPVTEEDATNYVKKVVPKDYKTMNALSKAIAKNVLFAHLDESERSDIFDAMFPVNHIAGENIIQQGDEGDNFYVIDVGEVDVFVNSELVTTISEGGSFGELALIYGTPRAATVRAKTDVKLWGIDRDSYRRILMGSTIRKRKMYEEFLSRVSILESLDKWERLTVADSLETCSFDDGETIVKQGAAGDDFYIILEGCAVVLQQRSEGEDPAEVGRLGSSDYFGEIALLLDRPRAATVVARGPLKCVKLDRARFERVLGPCADILKRNITQYNSFVSLSV
# B2: nudE (protein)
# chain: MESPPMFNSVEDECRYWKERSKQYHKEWTDVKQEYDEFVEQSREMEIEMDATLDQKQSIIKDLTAKLTMFERENESLKLKLESHGIDMSNMEKQLETVKKDRDTMKVYLRQLEQKNDDLERAHRILNESIENFEKMLDQAYEKNALLELEVDEKGLLQEKLQRLMDETRDLKQELNVKSRFTPVVNGTSVPTANDTNTVNSSMNSSASLPNGIVANGELVKHDNAVATRATSVSVNALNGSLVNRNEYNQQHSLKSDGDETEDVPREWSANAAATPLLPAIHTSGAGRTALLLAGCRVVWILQFSVIHKPQIRNPIT
# B3: Mst84Db (protein)
# chain: MCCGPLGFCGPCSPCGGPCGPCGPCGPCGSCCSPCGSCCAPCGPCGPCGPCCGGCGPCGPCGPCCGPCRPYCGC
# B4: Rtca (protein)
# chain: MDAEKMLEIDGSYLEGGGQALRNALSLSCILGKPVRVVKIRASRPSPGLSHQHLHGLNLLRDITNADVVGNYLLSSTVEFTPRTILDNTYRVETHTAASITLIYQMALPVLLFAGRPSRLIVSGGTNVDFAPPVEYMQEVLLPNLKHFGVSFDLKVQRYGFYPRGQGRCQLDVQPVTKLNSGKLVAFGRIKSVSGVAYCAGRLPVNIAIDMQQTAQREIHRLWPSQQCSIEPIKHSRQKAFHNGAGILMTVNTTSDVVLGASALGKKRIDGHVLGSEASCQLGDYMRKQVCVDDYMQDQLIIYMALAVGRSTMRTGKLTNHTRTAINVAEQMTGVKFDVAMEPGGQMLVSCKGLGHVNKLI
# B5: Jupiter (protein)
# chain: MAAYAAFKHVELYNVGKAKKRVLRPPGGGSSDIFGSEMPQTPRNVKNRMASNIFAAEKDNGVKNNVRQGAHRFYFIGDAPRRGQKTVDSHSRLFGEPTRPITPGKNHMKSSIPFGQNTEAVAAQKLLTTNGHYNGKSGSVSSASSSVSSSTENLKMNSGSRSEGNPVTGEGYKVVANEYSQRQESSNGGTPVINKNRIPPGGYSSGLW
# B6: Paris (protein)
# chain: MAEICRVCMDISGKLVNIFDARRRTRVSIAEMIAQCTGFEVKRGDLFSEMICPQCYEDVKSAYGIRQTCEESHQFYCRVRDEGIEDALCALLEEEDWEISEDEDARIDSASAADDDGKSDSKKVAFECRECHKKYQRKGTFLRHMRTHMDGQSFPCPYCKRNFRLRVTLKAHMKTHNAAKPYECSHCAKTFAQQSTLQSHERTHTGERPFKCSQCSKTFIKSSDLRRHIRTHGSERPFKCSKCTKTFTRKFHLDNHFRSHTGERPFKCSHCPKAFAMKQHLKQHSRLHLPDRPFRCSHCPKTFRLSSTLKEHKLVHNAERTFKCPHCASFYKQRKTLARHILEIHK
# B7: Tm2 (protein)
# chain: MDAIKKKMQAMKLEKDNAIDKADTCENQAKDANSRADKLNEEVRDLEKKFVQVEIDLVTAKEQLEKANTELEEKEKLLTATESEVATQNRKVQQIEEDLEKSEERSTTAQQKLLEATQSADENNRMCKVLENRSQQDEERMDQLTNQLKEARMLAEDADTKSDEVSRKLAFVEDELEVAEDRVRSGESKIMELEEELKVVGNSLKSLEVSEEKANQRVEEFKREMKTLSIKLKEAEQRAEHAEKQVKRLQKEVDRLEDRLFNEKEKYKAICDDLDQTFAELTGY
# B8: IntS10 (protein)
# chain: MPSQEENELYMVKEAQRLRKSDPCAAMAWIITAKTLYPNAFNLQYEAYLLERDAQNYEEAAKCFSAIATNFQNQHTELWQEINSLTNALRNENETTPEHEFYVKMYKHLTPEVQHNIFMHTINHSADNLERIYIYILMFNKFPKSAITQAPRLLEMLAEGMKTEPDLYQRILVEEVLPMIQNKPPELSPNLACRLYTSSLEFYLRQIMDESDTADAWKNIFKVLMICGQMMGWEPFLPFSKHVNQNVYWEKLVDILSGSPAGSSQVLFYATTLFIYSLHGYIRNCKLRIEDADVTHVLVEGFMEWSPEGDGSEVPSMEPPKFSLTTAISPELSKAFLHAAQCWQLLNTDQFQRDFSQLMLALPLAPWISRFLFDLAIYFGHRDEANKLMADMTTQSSLVQSLQILSLNLMQGSMTLQGFQCILKILSELPTTQGQLLENMSLKGHRHMVFLPLTRSALVQYCVGAIISRLSRKVFEPNVPDRLLGDILVLQQLNLLNDVLLTQQIFNLIKQRKSFNLRTLSTYIINIDLLEELSHIWNSQQEDNFELTSSPNSSGTPTATTVAGGSQSRRIGTRGADKGARDEFRAITRQQIARCNENVITLLANFINQEHLMLAQHIFGISQPVETIVIK
# B9: RhoGAP92B (protein)
# chain: MKRQFAKIKIAAENLSRSSKSDSKDSELEAIERQVDRYRDTIEKIVRKLPALSGGGGSGSGSSEEQDKRTKKNSHYKIAQALDESAKELPKDMPLQKVLANCGELEKTMAECIIESELETEAKVVRRLKNILDKEIQEISTLKRNVSRTLQEYTSLKRSHEAAIRLEEPAAKVNHIKSQQEECELKLEKERDAWAAQMLELIAKEDEIVSCIRDYVLNQRNYHERALQHVNASLARIQDTIQGTEKSRFGTSLKEHLTSTNREISYIVELCCCCLLEHGLEEEGLLRVGCASTKLRRMKHALEAQHVKTPLPLDYQDPHVIGSILKLYLRELPEPLLTYNLYKDFIRIAERHSEAERKTEIKAILTKLPKENYANLRYLTRFLSIVQQRSALNKMSSQNLAIVMSPNMLWPRIDKSSNAPADYIGQVNSSSAANIIVELLISQWDYFFIGEVEFYLTLQKQKLFVEGKSKSNSSNENLDRNDSEVMESPRYGTLRRQKANAPSPPTTNGNGIIMTTSQTSHRPHAKELFPQQTPEKQEKPAKPPLPNLPQFQSPAASQPTQTQLEPLPPPPVTPAKPVPMTRTQFFGLDNLPSPTADRKSTDSIGSFKLKPDVPQKPLLPKRPTVLGVGVPKADGKSDDEGGTTPTQATIDNGNGSVRFKTEHFLDKLRQENGETNGTREVSSTTKENNHNHDPPATAADQNQQQAQPQVTTPISPNSFQTPKRPTVPAPPPPTNWKSSD
# B10: Prosalpha7 (protein)
# chain: MSTIGTGYDLSASQFSPDGRVFQIDYASKAVEKSGTVIGIRGKDAVVLAVEKIITSKLYEPDAGGRIFTIEKNIGMAVAGLVADGNFVADIARQEAANYRQQFEQAIPLKHLCHRVAGYVHAYTLYSAVRPFGLSIILASWDEVEGPQLYKIEPSGSSFGYFACASGKAKQLAKTEMEKLKMDMRTDELVESAGEIIYKVHDELKDKDFRFEMGLVGRVTGGLHLINPSELTEKARKAGDAANKDEDSDNETH
# B11: Ndg (protein)
# chain: MPTFGSKLLACLLLSSVILVSGQFEHYLDSLRASELYEFEDGSLGSIHLLPKGDSETIVLQLEQPIHFYGEQYEQLYINTNGILTFNSEFPEYLNQPFPLEYASIAAFYSNVDTSFSDEGTSISLFESKEQSILDRASSLVRYAFSSQSEFEARQVIVATWRNVGYFDSKTDRLNTFQVALIANEQSTFVQFIYPDGGLNWLQGETAGLGLPDIRAQAGFVAEDGRFYTLNGSGSENARFLSESTNLGVPGVWLFEVAPIENEQNVRSPDNAESLTESPALALSCQAHAHQCHEKAECHDKAEGYCCVCGSGFYGNGKSCLANDQPIRVTGTLTGELNKQPVSEEAKLQSYVVTSEGRTYTTINPLTPELGAQLRLVLPLLTTVPWLFAKSVGGVANGYQLTGGVYTHVSRLQFDSGENLHVNQTFEGLNYWDQLSVKIEIYGEVPAVAADAVLILPDYVEEYTFERPGELKSVQVLNINITEEQRVLGLQVEQRILYRSCLRDDEADPSATKVLQKISKVALDYVERDQALRIGAMSKVGVTPESNACNDGTADCVENSVCVPYEDTYRCDCYHGFAAQLDERGVEVCLDIDECATGSHVCDENAVCDNTEGGFNCYCTEGFEGNGYRCLSNSTADNIEYPPAVEGQAEPTSEPSPNPSPYPDQGQDQEREREDDQYPQPNPYPYPEEQIPQHPDECYRCSKDADCYQGRCTCHEGFDGDGYTCTNICGHGEVWENGRCEPLLLERHDVDPLCDALGECRCPYGYELSEDSQRCTYVQEFDGERNADLIPCDVDENCHINATCNWYGQELRHICTCQPGFRGDGYNCDPISDDSCAIRPDICDVHADCVYEEHLGKSECQCQAGYTGNGFNCQLAAECQSAEHCGENAFCDDGVCRCQADFERDVSDRCVPAGRCGSVFCGSNAICKWDSAEGVQYCDCLDGYQGDALTGCTSKPLSCHVLNNCGIHATCEPTEDPANYECQCIAGFKGDGYVCIEEQNCLNNPTLCDMNAQCRSTNSGLVCVCNQGFFGNGSLCQERQHQDSDFLIVSQGVMIARVPLNGRNVRPISVAQMAIGLDKDCVEGRVYWGDISTKKIVSTKYDGTDLRPFITTDIESPEGIAIDVISRRLYWADSAKDTIEVASLDDPSLRAVIINKQLVNPRGIAVDPYREKLFWSDWDRESPKIEMSNLDGTGRELLLGKDDVTLPNSLVVLENSGEVCYADAGTKKVECIEPQNRQIRTISNELSYPFGITFTHDQFYWTDWTTKKVEIVDSLGARQTPIQPPFFGSHKMYGMTVVEQHCPQYQSPCQISNGGCTDSRLCLVNRQAPSGKSCKCTSASTGCTVLAPGY
# B12: mfrn (protein)
# chain: MNIDDYESLPTTSVGVNMTAGAIAGVLEHVVMYPLDSVKTRMQSLSPPTKNMNIVSTLRTMITREGLLRPIRGASAVVLGAGPAHSLYFAAYEMTKELTAKFTSVRNLNYVISGAVATLIHDAISSPTDVIKQRMQMYNSPYTSVVSCVRDIYKREGFKAFYRAYGTQLVMNLPYQTIHFTTYEFFQNKMNLERKYNPPVHMAAGAAAGACAAAVTTPLDVIKTLLNTQETGLTRGMIEASRKIYHMAGPLGFFRGTTARVLYSMPATAICWSTYEFFKFYLCGLDADQYKSSITGSSEPRKADYVLPRTTDEEQIDQEREAAKEKDTTATLHSAPTSVNASGAIKTVCELSTRPAGPTINLHTRHTDVKSPYERGFST
# B13: TfIIA-L (protein)
# chain: MALCQTSVLKVYHAVIEDVITNVRDAFLDEGVDEQVLQEMKQVWRNKLLASKAVELSPDSGDGSHPPPIVANNPKSHKAANAKAKKAAAATAVTSHQHIGGNSSMSSLVGLKSSAGMAAGSGIRNGLVPIKQEVNSQNPPPLHPTSAASMMQKQQQAASSGQGSIPIVATLDPNRIMPVNITLPSPAGSASSESRVLTIQVPASALQENQLTQILTAHLISSIMSLPTTLASSVLQQHVNAALSSANHQKTLAAAKQLDGALDSSDEDESEESDDNIDNDDDDDLDKDDDEDAEHEDAAEEEPLNSEDDVTDEDSAEMFDTDNVIVCQYDKITRSRNKWKFYLKDGIMNMRGKDYVFQKSNGDAEW
# Columns and labels:
# Test in all cases: MAPPIT interaction score (arbitrary units); higher = stronger binary interaction signal, active = hit call of the paper
# CG4511 = conditions: MAPPIT configuration: N-C; pair source set: screen_3
# CG4884 = conditions: MAPPIT configuration: N-N; pair source set: Finley_Y2H
# CG43325 = conditions: MAPPIT configuration: N-C; pair source set: screen_4
# caup = conditions: MAPPIT configuration: N-N; pair source set: screen_1
# CG4853 = conditions: MAPPIT configuration: N-N; pair source set: Curagen_low_conf
# CG4789 = conditions: MAPPIT configuration: N-N; pair source set: Lit-BS-16
# PVRAP = conditions: MAPPIT configuration: N-N; pair source set: Lit-BS-16
# CG4360 = conditions: MAPPIT configuration: N-N; pair source set: Curagen_low_conf
# CG46280 = conditions: MAPPIT configuration: N-C; pair source set: screen_4
# CG5062 = conditions: MAPPIT configuration: N-N; pair source set: Curagen_low_conf
# slmo = conditions: MAPPIT configuration: N-N; pair source set: Curagen_high_conf
# CG44837 = conditions: MAPPIT configuration: N-N; pair source set: Curagen_low_conf
# CG4707 = conditions: MAPPIT configuration: N-N; pair source set: Curagen_high_conf
# CG4860 = conditions: MAPPIT configuration: N-N; pair source set: Curagen_high_conf
# CG4325 = conditions: MAPPIT configuration: N-N; pair source set: DPIM
# CG4617 = conditions: MAPPIT configuration: N-N; pair source set: Curagen_high_conf
# 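Note: HEK293T cells with Epo stimulation, STAT-responsive firefly luciferase reporter, fold induction versus unstimulated cells divided by the larger fold induction of two negative controls lacking either bait or prey.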
binder,measurement,setting,value
B1,MAPPIT interaction score,CG4511,5.21 (active)
B2,MAPPIT interaction score,CG4884,0.246
B3,MAPPIT interaction score,CG43325,1.12
same,MAPPIT interaction score,caup,0.0255
B4,MAPPIT interaction score,CG4853,1.6
B5,MAPPIT interaction score,CG4789,0.553
same,MAPPIT interaction score,PVRAP,-1.6
B6,MAPPIT interaction score,CG4360,0.0302
B7,MAPPIT interaction score,CG46280,1.5
B8,MAPPIT interaction score,CG5062,-0.102
same,MAPPIT interaction score,slmo,1.15
B9,MAPPIT interaction score,CG44837,-0.0901
B10,MAPPIT interaction score,CG4707,-0.137
B11,MAPPIT interaction score,CG4860,-0.238
B12,MAPPIT interaction score,CG4325,-0.276
B13,MAPPIT interaction score,CG4617,-0.0193
